# Measurements: the supplement of paper PMC8728848
# Shown is part of a subset that was picked to be rich in the strongest signals.
# B1: Clrb (Mus musculus) (protein)
# chain: ITGATKTEQIPVNKTYAACPQNWIGVENKCFYFSEYPSNWTFAQAFCMAQEAQLARFDNQDELNFLMRYKANFDSWIGLHRESSEHPWKWTDNTEYNNTIPIRGEERFAYLNNNGISSTRIYSLRMWICSKLNSYSLHCQTPFFPSGTKHHHHHHHHG
# Key:
# Test in all cases: glycan array binding signal (z-score within array); higher = stronger binding
# Conditions in all cases: glycan notation: IUPAC condensed, linker removed
# [1] = target: Fuc(a1-2)Gal(b1-4)[Fuc(a1-3)]GlcNAc(b1-3)[Neu5Ac(a2-6)Gal(b1-4)GlcNAc(b1-6)]Gal(b1-4)Glc
# How it was run: (§1)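 The binding signal is a Z-score computed within each array and averaged over linkers. Arrays of the same protein sequence at different concentrations or buffers were also averaged together. Data originate from 3228 arrays in the Consortium for Functional Glycomics database, kept only where the protein sequence was available.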
# [2] = target: Fuc(a1-2)[Gal(a1-3)]Gal
# How it was run: as §1
# [3] = target: Fuc(a1-2)[GalNAc(a1-3)]Gal(b1-4)GlcNAc(b1-2)Man(a1-3)[Fuc(a1-2)[GalNAc(a1-3)]Gal(b1-4)GlcNAc(b1-2)Man(a1-6)]Man(b1-4)GlcNAc(b1-4)[Fuc(a1-6)]GlcNAc
# How it was run: as §1
# [4] = target: Fuc(a1-2)[GalNAc(a1-3)]Gal(b1-4)GlcNAc(b1-3)Gal(b1-4)GlcNAc(b1-3)Gal(b1-4)GlcNAc
# How it was run: as §1
# [5] = target: Fuc(a1-2)[GalNAc(a1-3)]Gal(b1-4)[Fuc(a1-3)]GlcNAc(b1-3)GalNAc
# How it was run: as §1
# [6] = target: Fuc(b1-3)GlcNAc
# How it was run: as §1
# [7] = target: Gal(a1-3)Gal(b1-4)GlcNAc(b1-3)GalNAc
# How it was run: as §1
# [8] = target: Gal(a1-6)Glc
# How it was run: as §1
# [9] = target: Gal(b1-3)GlcNAc(b1-2)[Gal(b1-3)GlcNAc(b1-6)]Man(a1-6)[Gal(b1-3)GlcNAc(b1-2)Man(a1-3)]Man(b1-4)GlcNAc(b1-4)GlcNAc
# How it was run: as §1
# [10] = target: Gal(b1-3)GlcNAc(b1-3)Gal(b1-3)GlcNAc
# How it was run: as §1
# [11] = target: Gal(b1-3)[Fuc(a1-4)]GlcNAc
# How it was run: as §1
# [12] = target: Gal(b1-3)[Fuc(a1-4)]GlcNAc(b1-3)Gal(b1-3)[Fuc(a1-4)]GlcNAc
# How it was run: as §1
# [13] = target: Gal(b1-3)[GlcNAc(b1-6)]GalNAc
# How it was run: as §1
# [14] = target: Gal(b1-4)GlcNAc
# How it was run: as §1
# [15] = target: Gal(b1-4)GlcNAc(b1-2)Man(a1-3)Man(b1-4)GlcNAc(b1-4)GlcNAc
# How it was run: as §1
# [16] = target: Gal(b1-4)GlcNAc(b1-2)[Gal(b1-4)GlcNAc(b1-6)]Man(a1-6)[GlcNAc(b1-4)][Gal(b1-4)GlcNAc(b1-2)Man(a1-3)]Man(b1-4)GlcNAc(b1-4)GlcNAc
# How it was run: as §1
# [17] = target: Gal(b1-4)GlcNAc(b1-3)[Fuc(a1-3)GlcNAc(b1-6)]Gal(b1-4)Glc
# How it was run: as §1
# [18] = target: Gal(b1-4)GlcNAc(b1-3)[GlcNAc(b1-6)]Gal(b1-4)GlcNAc
# How it was run: as §1
# [19] = target: Gal3S6S(b1-4)GlcNAc
# How it was run: as §1
# [20] = target: Gal4S(b1-4)GlcNAc
# How it was run: as §1
# [21] = target: Gal4S6S(b1-4)GlcNAc
# How it was run: as §1
# [22] = target: Gal6S(b1-3)GlcNAc6S
# How it was run: as §1
# [23] = target: GalNAc(a1-3)GalNAc(a1-3)Gal(a1-4)Gal(b1-4)GlcNAc
# How it was run: as §1
# [24] = target: GalNAc(b1-3)Gal(a1-6)Gal(b1-4)Glc
# How it was run: as §1
# [25] = target: GalNAc(b1-4)GlcNAc(b1-2)Man(a1-3)[GalNAc(b1-4)GlcNAc(b1-2)Man(a1-6)]Man(b1-4)GlcNAc(b1-4)GlcNAc
# How it was run: as §1
# [26] = target: GalNAc6S(b1-4)GlcNAc
# How it was run: as §1
# [27] = target: Glc(a1-4)Glc(a1-4)Glc(a1-4)Glc
# How it was run: as §1
# [28] = target: GlcNAc(a1-3)Gal(b1-4)GlcNAc
# How it was run: as §1
# [29] = target: GlcNAc(a1-4)Gal(b1-3)GlcNAc
# How it was run: as §1
# [30] = target: GlcNAc(a1-4)Gal(b1-4)GlcNAc
# How it was run: as §1
# [31] = target: GlcNAc(a1-4)Gal(b1-4)GlcNAc(b1-3)Gal(b1-4)GlcNAc(b1-3)Gal(b1-4)GlcNAc
# How it was run: as §1
# [32] = target: GlcNAc(b1-2)Man(a1-3)[GlcNAc(b1-4)][GlcNAc(b1-2)Man(a1-6)]Man(b1-4)GlcNAc(b1-4)[Fuc(a1-6)]GlcNAc
# How it was run: as §1
# [33] = target: GlcNAc(b1-2)[GlcNAc(b1-4)]Man(a1-3)[GlcNAc(b1-4)][GlcNAc(b1-2)Man(a1-6)]Man(b1-4)GlcNAc(b1-4)GlcNAc
# How it was run: as §1
# [34] = target: GlcNAc(b1-3)Gal(b1-4)GlcNAc(b1-2)[GlcNAc(b1-3)Gal(b1-4)GlcNAc(b1-6)]Man(a1-6)[GlcNAc(b1-3)Gal(b1-4)GlcNAc(b1-2)Man(a1-3)]Man(b1-4)GlcNAc(b1-4)GlcNAc
# How it was run: as §1
# [35] = target: GlcNAc(b1-3)Man
# How it was run: as §1
# [36] = target: GlcNAc(b1-4)GlcNAc(b1-4)GlcNAc(b1-4)GlcNAc(b1-4)GlcNAc(b1-4)GlcNAc
# How it was run: as §1
# [37] = target: GlcNAc(b1-6)Gal(b1-4)GlcNAc
# How it was run: as §1
# [38] = target: Man(a1-3)[Man(a1-6)]Man(b1-4)GlcNAc(b1-4)GlcNAc
# How it was run: as §1
# [39] = target: Neu5Ac(a2-3)Gal(b1-3)[Fuc(a1-4)]GlcNAc(b1-3)Gal(b1-3)[Fuc(a1-4)]GlcNAc
# How it was run: as §1
# [40] = target: Neu5Ac(a2-3)Gal(b1-4)GlcNAc(b1-2)Man(a1-3)[Neu5Ac(a2-3)Gal(b1-4)GlcNAc(b1-2)Man(a1-6)]Man(b1-4)GlcNAc(b1-4)[Fuc(a1-6)]GlcNAc
# How it was run: as §1
# [41] = target: Neu5Ac(a2-3)Gal(b1-4)GlcNAc(b1-3)Gal(b1-3)GlcNAc
# How it was run: as §1
# [42] = target: Neu5Ac(a2-3)Gal(b1-4)GlcNAc(b1-3)GalNAc
# How it was run: as §1
# [43] = target: Neu5Ac(a2-3)Gal(b1-4)GlcNAc(b1-6)GalNAc
# How it was run: as §1
# [44] = target: Neu5Ac(a2-3)Gal(b1-4)[Fuc(a1-3)]GlcNAc(b1-3)GalNAc
# How it was run: as §1
# [45] = target: Neu5Ac(a2-3)Gal6S(b1-4)GlcNAc
# How it was run: as §1
# [46] = target: Neu5Ac(a2-6)Gal(b1-4)GlcNAc(b1-2)Man(a1-3)[GlcNAc(b1-2)Man(a1-6)]Man(b1-4)GlcNAc(b1-4)GlcNAc
# How it was run: as §1
# [47] = target: Neu5Ac(a2-6)Gal(b1-4)GlcNAc(b1-2)Man(a1-6)[Man(a1-3)]Man(b1-4)GlcNAc(b1-4)GlcNAc
# How it was run: as §1
# [48] = target: Neu5Ac(a2-6)Gal(b1-4)GlcNAc(b1-3)Gal(b1-4)GlcNAc(b1-3)GalNAc
# How it was run: as §1
# [49] = target: Neu5Ac(a2-6)Gal(b1-4)GlcNAc(b1-3)Gal(b1-4)[Fuc(a1-3)]GlcNAc(b1-3)Gal(b1-4)[Fuc(a1-3)]GlcNAc
# How it was run: as §1
# [50] = target: Neu5Ac(a2-6)GalNAc
# How it was run: as §1
# [51] = target: Neu5Ac(a2-6)GalNAc(b1-4)GlcNAc
# How it was run: as §1
# [52] = target: Neu5Ac(a2-8)Neu5Ac(a2-8)Neu5Ac(a2-3)[Gal(b1-3)GalNAc(b1-4)]Gal(b1-4)Glc
# How it was run: as §1
# [53] = target: Neu5Ac(a2-8)Neu5Ac(a2-8)Neu5Ac(a2-8)Neu5Ac(a2-3)[GalNAc(b1-4)]Gal(b1-4)Glc
# How it was run: as §1
# [54] = target: Neu5Gc(a2-6)GalNAc
# How it was run: as §1
binder,measurement,setting,value
B1,glycan array binding signal (z-score),[1],-0.359
same,glycan array binding signal (z-score),[2],-0.293
same,glycan array binding signal (z-score),[3],-0.417
same,glycan array binding signal (z-score),[4],-0.215
same,glycan array binding signal (z-score),[5],-0.299
same,glycan array binding signal (z-score),[6],-0.294
same,glycan array binding signal (z-score),[7],-0.505
same,glycan array binding signal (z-score),[8],-0.176
same,glycan array binding signal (z-score),[9],-0.249
same,glycan array binding signal (z-score),[10],-0.431
same,glycan array binding signal (z-score),[11],-0.303
same,glycan array binding signal (z-score),[12],-0.404
same,glycan array binding signal (z-score),[13],-0.186
same,glycan array binding signal (z-score),[14],-0.146
same,glycan array binding signal (z-score),[15],-0.355
same,glycan array binding signal (z-score),[16],-0.157
same,glycan array binding signal (z-score),[17],-0.386
same,glycan array binding signal (z-score),[18],5.13
same,glycan array binding signal (z-score),[19],-0.099
same,glycan array binding signal (z-score),[20],-0.31
same,glycan array binding signal (z-score),[21],-0.101
same,glycan array binding signal (z-score),[22],-0.357
same,glycan array binding signal (z-score),[23],-0.541
same,glycan array binding signal (z-score),[24],-0.023
same,glycan array binding signal (z-score),[25],4.64
same,glycan array binding signal (z-score),[26],4.38
same,glycan array binding signal (z-score),[27],-0.498
same,glycan array binding signal (z-score),[28],5.77
same,glycan array binding signal (z-score),[29],3.81
same,glycan array binding signal (z-score),[30],4.2
same,glycan array binding signal (z-score),[31],5.29
same,glycan array binding signal (z-score),[32],4.51
same,glycan array binding signal (z-score),[33],4.02
same,glycan array binding signal (z-score),[34],0.54
same,glycan array binding signal (z-score),[35],-0.377
same,glycan array binding signal (z-score),[36],7.67
same,glycan array binding signal (z-score),[37],1.87
same,glycan array binding signal (z-score),[38],-0.297
same,glycan array binding signal (z-score),[39],-0.359
same,glycan array binding signal (z-score),[40],-0.226
same,glycan array binding signal (z-score),[41],-0.383
same,glycan array binding signal (z-score),[42],-0.44
same,glycan array binding signal (z-score),[43],-0.392
same,glycan array binding signal (z-score),[44],-0.205
same,glycan array binding signal (z-score),[45],-0.365
same,glycan array binding signal (z-score),[46],-0.472
same,glycan array binding signal (z-score),[47],-0.503
same,glycan array binding signal (z-score),[48],-0.628
same,glycan array binding signal (z-score),[49],-0.211
same,glycan array binding signal (z-score),[50],-0.508
same,glycan array binding signal (z-score),[51],4.69
same,glycan array binding signal (z-score),[52],-0.421
same,glycan array binding signal (z-score),[53],-0.449
same,glycan array binding signal (z-score),[54],-0.377
